# Test results: PubChem BioAssay
# Active and inactive are the calls of the source. Unless noted, the rule behind the calls is not given here.
# Key:
# [1] = anti-His antibody binders, primary screen, artefact control for SMM control protein annotation, biochemical, small-molecule microarray, 635 nm fluorescence (AID 1128); details: anti-His Alexa647 antibody binding, higher = more signal;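 note: score merges feature fluorescence with signal-to-noise for each printed compound spot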
# [2] = system: Human papillomavirus type 1a E7 protein (residues 1-88); assay: HPV1a E7 small-molecule binders, primary screen, biochemical, small-molecule microarray, residues 1-88, 635 nm (AID 1129); details: small-molecule microarray binding, fluorescence 635 nm; higher = more signal
# [3] = biological target: Focal adhesion kinase 1 (Homo sapiens) (UniProt Q05397); assay: small-molecule microarray binders of FAK, primary screen, biochemical, 635/667 nm fluorescence, BSA, DTT (AID 1130); details: PTK2 binding, 635 nm fluorescence, higher = more signal;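 note: composite of spot emission at 667 nm and signal to noise over triplicate slides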
# [4] = system: Fibrinogen (Alexa647-labelled); assay: fibrinogen binders on compound microarrays, profiling panel, artefact control for SMM control-protein annotation, biochemical, small-molecule microarray, 635/667 nm fluorescence (AID 1131); details: fibrinogen-A647 binding fluorescence, higher = more signal;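 note: z-score merges 667 nm fluorescence with per-spot signal-to-noise over triplicate slides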
# [5] = biological target: Follistatin (Homo sapiens) (UniProt P19883); assay: follistatin binders on small-molecule microarrays, primary screen, biochemical, small-molecule microarray, 635/667 nm fluorescence (AID 1132); details: FST binding, 635 nm fluorescence, higher = more signal
# [6] = biological target: Fibroblast growth factor 2 (Homo sapiens) (UniProt P09038); assay: FGF2 binders on small-molecule microarrays, primary screen, biochemical, small-molecule microarray, 635/667 nm fluorescence (AID 1133); details: small-molecule microarray binding, FGF2, fluorescence 635/667; higher = more signal
# [7] = mitochondrial membrane potential change in A549 cells, profiling panel, cell-based, JC-1 fluorescence, basal, 24 h, 100 nL (AID 1138); details: higher = more signal;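 note: A549 lung adenocarcinoma cells under basal conditions with no added stimulus; test concentration not given here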
# [8] = system: Lefty1; assay: Lefty1 binders on small-molecule microarrays, primary screen, biochemical, small-molecule microarray, 635/667 nm fluorescence (AID 1139); details: small-molecule microarray binding, fluorescence 635/667; higher = more signal
# [9] = system: wheat germ agglutinin (Triticum aestivum), Alexa647-labelled; assay: wheat germ agglutinin binders on compound microarrays, profiling panel, artefact control for SMM control-protein annotation, biochemical, small-molecule microarray, 635/667 nm fluorescence (AID 1140); details: WGA-A647 binding, 635 nm fluorescence, higher = more signal;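 note: score merges 667 nm feature emission with signal to noise over triplicate slides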
# [10] = biological target: Luciferin 4-monooxygenase (Photinus pyralis) (UniProt P08659); assay: firefly luciferase enzyme inhibitors, primary screen, biochemical, luminescence, purified enzyme, 2006 set (AID 1141); details: SteadyGlo luminescence, 30 min, higher = more signal, called active from +8 up or from −8 down;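 note: cell-free assay with purified firefly luciferase at 100 ng per well in PBS; test concentration not given here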
# [11] = system: Wnt5a (protein binding on small-molecule microarray); assay: Wnt5a binders on small-molecule microarray, primary screen, biophysical, 635/667 nm fluorescence (AID 1142); details: 635 nm fluorescence, higher = more signal;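 note: fluorescence read at 667 nm with signal to noise per printed feature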
# [12] = cell viability in Huh7 cells, primary screen, cytotoxicity control for HCV replication inhibitor project, CellTiter-Glo luminescence, basal, 48 h (AID 1143); details: Huh7 HCV replicon, higher = more signal, called active from +8 up or from −8 down;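 note: Huh7 hepatoma cells carrying a hepatitis C replication reporter with no stimulus; test concentration not given here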
# [13] = P. aeruginosa biofilm formation inhibitors, primary screen, PAO1 strain, BacTiter-Glo luminescence, LB-PBS (AID 1144); details: 12 h, higher = more signal
# [14] = CREB reporter modulators without forskolin, primary screen, cell-based, PC12, CRE-LacZ reporter, unstimulated (AID 1145); details: no forskolin, luminescence, 4.5 h, higher = more signal, called active from +8 up or from −8 down
# [15] = CREB reporter modulators under forskolin, primary screen, cell-based, PC12, CRE-LacZ reporter, forskolin-stimulated (AID 1146); details: luminescence, 4.5 h, higher = more signal, called active from +8 up or from −8 down;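 note: PC12 cells with 6xCRE LacZ reporter stimulated by forskolin 10 µM; beta-galactosidase reporter signal reflecting CREB driven transcription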
# [16] = biological target: Streptavidin (Streptomyces avidinii) (UniProt P22629); assay: streptavidin binders on small-molecule microarray, primary screen, artefact control for SMM compound annotation, biophysical, 635/667 nm fluorescence (AID 1147); details: streptavidin binding, higher = more signal;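 note: signal reflects streptavidin binding to arrayed compounds as a control protein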
# [17] = small-molecule binders of probe aInhba, primary screen, biochemical, small-molecule microarray, 635/667 nm fluorescence (AID 1148); details: higher = more signal;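 note: score merges 667nm spot fluorescence with signal-to-noise for antibody binding to printed compounds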
# [18] = biological target: Torsin-1A (Homo sapiens) (UniProt O14656); assay: torsin A binders from cell lysate, primary screen, small-molecule microarray, wild-type, 635/667 nm (AID 1149); details: COS7 hTOR1A-WT lysate, 635 nm fluorescence, higher = more signal
# [19] = biological target: Torsin-1A (Homo sapiens) (UniProt O14656); assay: small-molecule binders of mutant TOR1A in lysate, primary screen, cell lysate, small-molecule microarray, COS7 lysate, 635/667 nm fluorescence (AID 1150); details: COS7 hTOR1A mutant lysate, 635 nm fluorescence, higher = more signal;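 note: score pools 667 nm emission and signal to noise measuring lysate protein binding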
# [20] = system: Sonic hedgehog protein (Shh); assay: small-molecule binders of Shh protein, primary screen, biochemical, small-molecule microarray, 635/667 nm fluorescence (AID 1151); details: small-molecule microarray binding, 635 nm fluorescence; higher = more signal;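 note: Shh protein binding to compounds spotted on small-molecule microarray slides; score combines spot fluorescence intensity with signal-to-noise across triplicate slides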
# Streptavidin (Streptomyces avidinii), sequence (P22629 whole entry, looked up): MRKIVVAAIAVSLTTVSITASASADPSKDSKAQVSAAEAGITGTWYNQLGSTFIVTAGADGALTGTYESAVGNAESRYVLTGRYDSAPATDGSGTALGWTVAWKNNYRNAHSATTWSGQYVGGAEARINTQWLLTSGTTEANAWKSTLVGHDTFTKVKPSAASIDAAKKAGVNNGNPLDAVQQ
# Follistatin (Homo sapiens), sequence (P19883 whole entry, looked up): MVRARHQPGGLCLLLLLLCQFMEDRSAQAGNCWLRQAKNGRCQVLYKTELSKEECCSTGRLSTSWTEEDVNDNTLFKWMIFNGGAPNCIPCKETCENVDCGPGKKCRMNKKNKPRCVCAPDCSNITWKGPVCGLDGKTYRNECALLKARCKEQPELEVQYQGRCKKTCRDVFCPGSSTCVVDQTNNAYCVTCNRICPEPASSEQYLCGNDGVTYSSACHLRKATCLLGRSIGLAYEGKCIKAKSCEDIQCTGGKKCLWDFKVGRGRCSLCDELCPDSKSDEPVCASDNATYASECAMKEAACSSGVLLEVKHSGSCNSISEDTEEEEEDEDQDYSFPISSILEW
# Focal adhesion kinase 1 (Homo sapiens), sequence (Q05397 whole entry, looked up): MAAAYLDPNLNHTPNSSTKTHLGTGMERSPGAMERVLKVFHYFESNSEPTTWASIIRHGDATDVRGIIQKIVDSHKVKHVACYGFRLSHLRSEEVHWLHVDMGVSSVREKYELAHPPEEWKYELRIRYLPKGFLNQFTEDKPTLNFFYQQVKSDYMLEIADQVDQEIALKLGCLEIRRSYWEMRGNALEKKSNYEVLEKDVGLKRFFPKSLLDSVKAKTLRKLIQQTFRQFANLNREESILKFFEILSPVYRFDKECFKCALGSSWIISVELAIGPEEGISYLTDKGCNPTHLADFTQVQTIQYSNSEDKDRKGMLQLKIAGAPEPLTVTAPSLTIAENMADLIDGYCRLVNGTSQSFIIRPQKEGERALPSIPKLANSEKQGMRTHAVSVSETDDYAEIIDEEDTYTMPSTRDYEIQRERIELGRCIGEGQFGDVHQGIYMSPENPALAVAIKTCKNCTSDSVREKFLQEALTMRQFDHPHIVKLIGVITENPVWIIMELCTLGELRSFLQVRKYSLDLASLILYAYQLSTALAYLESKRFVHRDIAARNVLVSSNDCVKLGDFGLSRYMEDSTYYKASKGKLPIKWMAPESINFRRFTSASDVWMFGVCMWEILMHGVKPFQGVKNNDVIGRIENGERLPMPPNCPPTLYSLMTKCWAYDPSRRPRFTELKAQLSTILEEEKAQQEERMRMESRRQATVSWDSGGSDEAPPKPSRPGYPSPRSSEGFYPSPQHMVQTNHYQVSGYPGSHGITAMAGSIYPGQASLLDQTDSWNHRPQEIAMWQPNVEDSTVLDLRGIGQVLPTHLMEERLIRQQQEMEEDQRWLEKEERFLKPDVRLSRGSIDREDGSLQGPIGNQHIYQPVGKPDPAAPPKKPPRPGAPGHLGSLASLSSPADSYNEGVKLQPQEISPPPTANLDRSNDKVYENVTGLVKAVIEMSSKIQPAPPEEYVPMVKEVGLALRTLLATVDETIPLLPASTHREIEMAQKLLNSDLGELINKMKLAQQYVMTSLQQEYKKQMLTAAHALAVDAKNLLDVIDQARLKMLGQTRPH
# Luciferin 4-monooxygenase (Photinus pyralis), sequence (P08659 whole entry, looked up): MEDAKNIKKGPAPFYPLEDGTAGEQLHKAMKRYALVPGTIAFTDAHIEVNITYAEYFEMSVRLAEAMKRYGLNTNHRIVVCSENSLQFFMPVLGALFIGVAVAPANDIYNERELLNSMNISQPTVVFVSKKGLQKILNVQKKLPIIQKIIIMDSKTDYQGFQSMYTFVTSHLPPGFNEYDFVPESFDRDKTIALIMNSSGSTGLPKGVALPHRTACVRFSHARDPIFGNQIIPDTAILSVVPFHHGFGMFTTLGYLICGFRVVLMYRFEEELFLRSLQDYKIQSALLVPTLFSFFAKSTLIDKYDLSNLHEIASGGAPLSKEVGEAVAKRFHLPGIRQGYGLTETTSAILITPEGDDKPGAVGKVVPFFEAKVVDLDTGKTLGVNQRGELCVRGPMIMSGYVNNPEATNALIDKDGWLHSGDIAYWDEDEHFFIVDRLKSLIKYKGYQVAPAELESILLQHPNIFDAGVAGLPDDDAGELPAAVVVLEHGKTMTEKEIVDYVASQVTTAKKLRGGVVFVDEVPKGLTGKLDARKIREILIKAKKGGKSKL
# Fibroblast growth factor 2 (Homo sapiens), sequence (P09038 whole entry, looked up): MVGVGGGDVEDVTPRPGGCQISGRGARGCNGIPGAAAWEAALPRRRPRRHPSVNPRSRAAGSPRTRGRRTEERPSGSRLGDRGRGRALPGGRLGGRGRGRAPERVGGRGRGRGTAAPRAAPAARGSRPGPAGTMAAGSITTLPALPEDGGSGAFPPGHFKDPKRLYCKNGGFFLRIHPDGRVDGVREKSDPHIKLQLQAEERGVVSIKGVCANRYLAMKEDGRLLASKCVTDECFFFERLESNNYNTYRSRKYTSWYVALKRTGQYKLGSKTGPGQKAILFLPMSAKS
# Torsin-1A (Homo sapiens), sequence (O14656 whole entry, looked up): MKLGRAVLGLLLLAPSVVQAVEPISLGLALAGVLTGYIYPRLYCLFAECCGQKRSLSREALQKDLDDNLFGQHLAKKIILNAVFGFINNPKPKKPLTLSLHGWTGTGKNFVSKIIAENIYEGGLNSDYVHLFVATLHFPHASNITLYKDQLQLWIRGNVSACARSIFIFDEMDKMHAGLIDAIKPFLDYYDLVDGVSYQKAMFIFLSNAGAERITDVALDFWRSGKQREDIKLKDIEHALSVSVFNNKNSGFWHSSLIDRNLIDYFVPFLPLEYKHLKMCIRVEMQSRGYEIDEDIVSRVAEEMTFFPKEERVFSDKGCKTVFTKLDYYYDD
Compound,composite z-score [1],composite z-score [2],composite z-score [3],composite z-score [4],composite z-score [5],composite z-score [6],z-score [7],composite z-score [8],composite z-score [9],z-score [10],composite z-score [11],z-score [12],z-score [13],z-score [14],z-score [15],composite z-score [16],composite z-score [17],composite z-score [18],composite z-score [19],composite z-score [20]
CCCCN1CC=CC23O[C@@H]4C=CCOC(=O)[C@@H]4[C@H]2C(=O)N(C(C)CO)[C@@H]3C1=O (stereo not given in full),-0.461,-1.01,-0.243,-1.32,-1.55,-0.588,-0.414,-1.56,-1.02,-0.313 (inactive),-0.166,-0.251 (inactive),1.27 (inactive),-0.488 (inactive),0.401 (inactive),-0.78,-0.128,0.0171,-0.241,-0.213
[N-]=[N+]=NCc1ccccc1C[C@@]1(C(N)=O)N=C(c2ccc(OCCCO)cc2)O[C@@H]1c1ccccc1CN=[N+]=[N-],1.13,1.22,0.0375,0.761,0.591,0.653,1.45,-0.242,0.756,-1.11 (inactive),0.592,-2.14 (inactive),0.0387 (inactive),0.0451 (inactive),0.161 (inactive),1.13,-0.0418,0.549,0.335,-0.302
CCOC(=O)C1=CC[C@@H](c2ccc([N+](=O)[O-])cc2)N(S(=O)(=O)c2ccc(C)cc2)[C@H]1c1ccccc1,1.89,1.21,0.471,0.979,1.01,0.554,1.26,0.969,0.695,1.94 (inactive),0.503,-1.36 (inactive),-0.41 (inactive),0.182 (inactive),0.147 (inactive),1.57,0.165,0.149,0.763,1.39
COCCOC(=O)N1C(=O)[C@@]2(c3cc(C#Cc4ccc(OC)cc4)ccc31)[C@H](C(=O)NC[C@H](O)c1ccccc1)[C@H]1C(=O)O[C@H](c3ccccc3)[C@H](c3ccccc3)N1[C@@H]2c1ccc(O)cc1,0.933,1.16,0.33,0.912,1.16,1.01,-1.47,1.19,0.666,0.273 (inactive),0.317,-2.05 (inactive),-0.392 (inactive),-1.01 (inactive),-1.19 (inactive),0.582,0.0228,0.772,0.527,1.73
Cc1ccc(C(C)CC(O)C2C=CC3C(=O)N(c4ccccc4)C(=O)C3N2Nc2ccc(C(C)C)cc2)o1 (stereo not given),0.953,1.16,0.423,0.59,0.75,-0.14,-0.678,-0.795,1.15,-0.528 (inactive),0.301,0.183 (inactive),-0.203 (inactive),0.246 (inactive),0.0702 (inactive),1.33,0.343,0.216,0.715,0.154
NC(=O)NCC#Cc1ccc2c(c1)[C@]1(C(=O)N2)[C@H](C(=O)Nc2nc3ccccc3s2)[C@H]2C(=O)O[C@H](c3ccccc3)[C@H](c3ccccc3)N2[C@@H]1c1ccc(O)cc1,-0.198,0.52,0.286,0.629,1.28,0.651,-2.41,0.383,0.696,-1.76 (inactive),0.236,0.0524 (inactive),0.688 (inactive),-1.15 (inactive),-1.58 (inactive),2.27,0.806,0.171,-0.216,0.922
CC(C)C[C@@H]1NC(=O)[C@H]2C[C@@H](C(=O)NCCCCCC[N+](C)(C)C)[C@@H](c3cccc(OCCO)c3)N2C1=O,2.76,0.381,0.125,-1.08,1.43,1.01,-0.525,0.691,0.432,0.579 (inactive),-0.0449,-0.192 (inactive),-0.616 (inactive),-0.256 (inactive),-0.139 (inactive),-0.368,0.0855,0.126,0.62,1.75
C=C(CCCC)C(=O)CC[C@@H](OC(=O)c1cccnc1)c1ccccc1OCCO,-0.349,-0.107,-0.0523,0.48,0.865,1.34,1.24,1.56,0.058,-0.511 (inactive),0.047,-1.55 (inactive),-0.325 (inactive),4.16 (inactive),1.04 (inactive),-0.368,-0.128,0.417,0.781,1.76
COc1ccc(C(O)C2C=CC3C(=O)N(c4ccccc4)C(=O)C3N2Nc2ccccc2)cc1OCc1ccccc1 (stereo not given),0.621,1.24,0.315,0.942,1.22,-0.132,-0.0208,0.788,1.22,-0.414 (inactive),0.302,0.197 (inactive),-1.12 (inactive),0.0535 (inactive),0.414 (inactive),0.887,0.185,0.867,0.887,0.81
[N-]=[N+]=NCc1ccccc1C[C@@]1(C(=O)N2CCCCC2)N=C(c2ccc(OCCCO)cc2)O[C@@H]1c1ccccc1N=[N+]=[N-],1.4,1.14,0.759,0.769,0.249,0.157,1.25,-0.162,0.885,-6.07 (inactive),-0.269,-3.28 (inactive),1.48 (inactive),0.596 (inactive),-1.16 (inactive),0.75,-0.209,0.704,0.826,0.0369
CC[C@@H]1[C@H]2C3C(=O)N(CC)C(=O)C3CC(=O)[C@H]2[C@H](c2ccc(C)cc2)N1S(=O)(=O)c1ccc(C)cc1 (stereo not given in full),0.733,1.1,0.213,0.142,0.532,0.087,1.18,0.201,0.676,0.497 (inactive),0.163,-2.9 (inactive),0.394 (inactive),-0.77 (inactive),-0.878 (inactive),1.4,-0.0986,-0.343,0.112,0.514
